# Measured values from PubChem BioAssay (NCATS).
# Inconclusive results are not listed. Entries that show only a call come without a potency. Calls of active or inactive are those of the source. Calls follow the shape of the dose curve; as a rule, active = well fitted cell-killing curve with a large enough effect; inconclusive = small, poorly fitted or top-dose-only effect, or effect the other way; inactive = no such curve, though single readings can be large or run the other way.
# What was measured:
# [1] = Viability qHTS for spleen associated tyrosine kinase inhibitor (SYKi) naive MV4-11 cells (AID 1963823); also: nearly all actives have a fitted effect of over 40% in size
# In short: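 CellTiter-Glo luminescence, 10 min room-temperature incubation, gave viability. Cells: naive MV4-11 (500/well), treated 72 hr at 37 C, 5% CO2.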
# [2] = Viability qHTS for spleen associated tyrosine kinase inhibitor (SYKi) drug resistant MV4-11 cells (AID 1963824); also: nearly all actives have a fitted effect of over 35% in size
# In short: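 SYK inhibitor-resistant MV4-11 AML cells, 500 per well, added to predispensed compounds and incubated 72 hr at 37 C, 5% CO2. Viability measured by CellTiter-Glo luminescence after 10 min at room temperature.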
# Potency is read from the fitted curve at half-maximal effect.
Structure (SMILES),Potency [1],Potency [2],viability (% of control) [1],"viability, % of control [2]"
C[C@]12CC[C@@H]3c4ccc(O)cc4CC[C@H]3[C@@H]1C[C@@H](O[C@@H]1O[C@H](C(=O)O)[C@@H](O)[C@H](O)[C@H]1O)[C@@H]2O,inactive,inactive,,
C=CC(=O)N1CCN(C(=O)CNc2cc(I)c(Cl)cc2O)CC1,7.31 µM (active),6.51 µM (active),,
COC(=O)CC1CC(c2ccc(O)cc2)=NO1 (stereo unspecified),inactive,inactive,,
COc1ccc(/C=C/C(=O)O[C@@H]2[C@@H](OC(C)=O)[C@@H](OC(C)=O)[C@H](O[C@H]3[C@@H]4C=CO[C@@H](O[C@@H]5O[C@H](CO)[C@@H](O)[C@H](O)[C@H]5O)[C@@H]4[C@@]4(CO)O[C@@H]34)O[C@H]2C)cc1,inactive,inactive,,
C[C@@H]1O[C@@H](OC[C@H]2O[C@@H](Oc3cc(O)cc4c3C(=O)C(O)(Cc3ccc(O)cc3)O4)[C@H](O)[C@@H](O)[C@@H]2O)[C@H](O)[C@H](O)[C@H]1O (stereo partly specified),inactive,inactive,,
COc1ccc2[nH]c3c(-c4cccc5ccccc45)nccc3c2c1,0.651 µM (active),0.82 µM (active),,
C=C1C[C@@]23CC[C@@H]4[C@](C)(C(=O)O)CCC[C@@]4(C)C2=CC[C@H]1C3,inactive,inactive,,
CC(=O)O[C@@H]1[C@H](OC(C)=O)C[C@@]2(C)C(CC[C@@H](C)[C@]23Cc2c(O)cc4c(c2O3)CN([C@@H](CCC(=O)O)C(=O)O)C4=O)C1(C)C (stereo partly specified),inactive,inactive,,
COCc1c(Cl)ccc2c1CC[C@H]2c1ncc[nH]1,inactive,inactive,,
C=C1CC23CC1CCC2C12OC(=O)C(C)(CCC1O)C2C3C(=O)O (stereo unspecified),inactive,inactive,,
CCN1CCN(C(=O)N[C@@H](C(=O)N[C@@H]2C(=O)N3[C@@H]2SC(C)(C)[C@@H]3C(=O)O)c2ccccc2)C(=O)C1=O,inactive,inactive,,
COC(=O)c1c(C)cc(OC(=O)c2c(C)cc(OC)cc2OC)cc1O[C@@H]1O[C@H](CO)[C@@H](O)[C@H](O)[C@H]1O,inactive,inactive,,
C/C=C(\C)[C@@H]1C(C)=C[C@@H]2[C@H]([C@@H]1/C=C/C=C/C(=O)O)[C@@H](C)CC[C@@H]2O,6.4 µM (active),3.6 µM (active),,
CC1C2=CC(=O)OC2(O)CC2C1CCC1C(C)(C)CCC(O)C21C (stereo unspecified),12.8 µM (active),4.53 µM (active),,
CC(=O)OCC(=O)O[C@@H]1[C@H]2[C@@H](OC(=O)c3ccccc3)[C@@H](C)C[C@]2(O)[C@H](OC(C)=O)C2(C)[C@H]3CC(C)(C)C(=O)[C@@H]3CC1(OC(C)=O)[C@@H]2OC(C)=O (stereo partly specified),inactive,inactive,,
C[C@@]12C[C@]3(O)O[C@H](O1)[C@]1(COC(=O)c4ccccc4)[C@H]3C[C@@]12O[C@@H]1O[C@H](CO)[C@@H](O)[C@H](O)[C@H]1O,inactive,inactive,,
CC1=CC(=O)CC(C)(C)C1CCC(C)O[C@@H]1O[C@H](CO)[C@@H](O)[C@H](O)[C@H]1O (stereo partly specified),inactive,inactive,,
CC(C)(C)Nc1nc(Nc2ccc(C(N)=O)cc2)cc(N)c1C#N,1.64 µM (active),2.31 µM (active),,
CC1CC(=O)C2=C(C1)C1OC1C1(O)C2C(=O)c2cccc(O)c2C1O (stereo unspecified),inactive,inactive,,
COc1ccc(CN2CCN(CCCSc3cc(C(C)(C)C)c(O)c(C(C)(C)C)c3)CC2)c(OC)c1OC,3.48 µM (active),3.48 µM (active),,
COc1cc2c(Nc3cc(F)c(Cl)c(Cl)c3)ncnc2cc1OCC1CCCN(C)CCC1,1.16 µM (active),2.59 µM (active),,
C[C@@H]1C(=O)O[C@H]2[C@@H](O)C34[C@H]5C[C@@H](C(C)(C)C)C36[C@@H](OC(=O)[C@@H]6O)O[C@@]4(C(=O)O5)[C@@]12O (stereo partly specified),inactive,inactive,,
NC(=O)c1ccc(OCC2NC(=O)C3CCCN3C2=O)cc1 (stereo unspecified),inactive,inactive,,
CN(C)S(=O)(=O)c1ccc2c(c1)/C(=C/c1cc3c([nH]1)CCCC3)C(=O)N2,0.82 µM (active),1.64 µM (active),,
C=C1[C@@H]2CC[C@@]3(C)[C@H](c4ccoc4)OC(=O)C[C@]13O[C@H]1CC(=O)C(C)(C)[C@H](C(O)C(=O)OC)[C@]12C (stereo partly specified),inactive,inactive,,
COc1cc(CCC2=NN=C(NC(=O)c3ccc(N4C[C@@H](C)N[C@@H](C)C4)cc3)C2)cc(OC)c1,0.461 µM (active),1.46 µM (active),,
CN(CCc1ccc(Nc2ncc(-c3cccnc3)s2)cc1)Cc1ccccc1,0.366 µM (active),0.651 µM (active),,

Structure (SMILES),Potency [1],Potency [2],viability (% of control) [1],"viability, % of control [2]"
CC(=O)N1CCN(C(=O)Cc2ccc(Nc3ncc(F)c(Nc4ccc(C(=O)Nc5ccccc5Cl)cc4)n3)cc2)CC1,0.517 µM (active),0.517 µM (active),,
CCOC(=O)C(CCc1ccccc1)NC1CSC(c2cccs2)CN(CC(=O)O)C1=O (stereo unspecified),25.9 µM (active),6.51 µM (active),,
CC1=C[C@H]2[C@@H](CC1=O)[C@H](C)C[C@H](O)[C@H]2C(C)C,inactive,inactive,,
CC(C)C[C@@H](N)C(=O)N[C@H]1C(=O)N[C@@H](CC(N)=O)C(=O)N[C@H]2C(=O)N[C@H]3C(=O)N[C@H](C(=O)N[C@H](C(=O)O)c4cc(O)cc(O)c4-c4cc3ccc4O)[C@H](O)c3ccc(c(Cl)c3)Oc3cc2cc(c3O[C@@H]2O[C@H](CO)[C@@H](O)[C@H](O)[C@H]2O[C@H]2C[C@](C)(N)[C@H](O)[C@H](C)O2)Oc2ccc(cc2Cl)[C@H]1O,inactive,inactive,,
CC(=O)c1c(OCCN2CCCCC2)c(OCCC(C)c2ccc(F)cc2)c2oc(C)nc2c1C (stereo unspecified),10.3 µM (active),7.31 µM (active),,
C[C@@H]1O[C@@H](O[C@H]2[C@H](O[C@H]3[C@H](O)[C@@H](C(=O)O)O[C@@H](O[C@H]4CC[C@@]5(C)C(CC[C@]6(C)C5CC[C@]57OC[C@@]8(CCC(C)(C)CC85)[C@H](O)C[C@]76C)C4(C)C)[C@@H]3O[C@@H]3O[C@H](CO)[C@@H](O[C@@H]4OC[C@@H](O)[C@H](O)[C@H]4O)[C@H](O)[C@H]3O)O[C@H](CO)[C@H](O)[C@@H]2O)[C@H](O)[C@H](O)[C@H]1O (stereo partly specified),,,77.6% [at 9.25 µM] (inactive),94.7% [at 9.25 µM] (inactive)
CC1OC(OC2C(C)OC(OC3C(OC(=O)C45CCC(C)(C)CC4C4=CCC6C7(C)CCC(OC8OC(C(=O)O)C(O)C(O)C8OC8OC(CO)C(O)C(OC9OC(C)C(O)C(O)C9O)C8O)C(C)(CO)C7CCC6(C)C4(C)CC5)OC(CO)C(O)C3O)C(O)C2O)C(O)C(O)C1O (stereo unspecified),,,89.1% [at 9.25 µM] (inactive),97% [at 9.25 µM] (inactive)
COc1c(C)c(OCC(O)C(C)(C)O)cc2c1CNC2=O (stereo unspecified),inactive,inactive,,
CC1(C)CCCC2(C)c3c4c(c(=O)oc(=O)c3=CCC12)=CCC1C(C)(C)CCCC41C (stereo unspecified),inactive,inactive,,
COc1cc2nc(C3CC3)nc(N3CCN(c4ccccc4OC)CC3)c2cc1OC,16.4 µM (active),14.6 µM (active),,
Cc1cc(-c2ccc(/C=C3\SC(=Nc4ccc(Cl)c(C(=O)O)c4)NC3=O)o2)c([N+](=O)[O-])cc1C,inactive,inactive,,
C=CC(C)(O)CC/C=C(\C)COC1O[C@H](CO)[C@@H](O)[C@H](O)[C@H]1O (stereo partly specified),inactive,inactive,,
CC(=O)OC(C)C(C)(O)C(=O)O[C@@H]1CC[C@]2(C)CC(=O)C(=C(C)C)C[C@H]2[C@]1(C)OC(C)=O (stereo partly specified),5.63 µM (active),inactive,,
COc1cc(C(=O)OCCCN2CCCN(CCCOC(=O)c3cc(OC)c(OC)c(OC)c3)CC2)cc(OC)c1OC,21.1 µM (active),21.1 µM (active),,
CCNC(=O)[C@@H]1CCCN1C(=O)[C@H](CCCN=C(N)N)NC(=O)[C@H](CC(C)C)NC(=O)[C@@H](CC(C)C)NC(=O)[C@H](Cc1ccc(O)cc1)NC(=O)[C@H](CO)NC(=O)[C@H](Cc1c[nH]c2ccccc12)NC(=O)[C@H](Cc1cnc[nH]1)NC(=O)[C@@H]1CCC(=O)N1,inactive,7.09 µM (active),,
CC(O)C1NC(=O)C2CCCN2C1=O (stereo unspecified),inactive,inactive,,
CC(=O)N[C@@H](CC(C)C)C(=O)N[C@@H](CCC(=O)O)C(=O)N[C@@H](CCC(=O)O)C(=O)N[C@@H](CC(=O)O)C(=O)Nc1ccc2c(C(F)(F)F)cc(=O)oc2c1,inactive,inactive,,
C/C=C/C1OC2=C(C(=O)OC2(C)O)C(O)C1O (stereo unspecified),inactive,inactive,,
COC(=O)C1=CO[C@@H](O[C@@H]2O[C@H](CO)[C@@H](O)[C@H](O)[C@H]2O)C2C1CC(O)C2C (stereo partly specified),inactive,inactive,,
CN[C@@H]1[C@@H](O)[C@@H](O[C@@H]2[C@@H](O)[C@H](O[C@H]3O[C@H](CN)[C@@H](O)[C@H](O)[C@H]3O)[C@@H](N)C[C@H]2NC(=O)[C@@H](O)CN)OC[C@]1(C)O,inactive,inactive,,
NC1CCC(Nc2cc(-c3cccc(NCc4cccc(F)c4)n3)c(Cl)cn2)CC1 (stereo unspecified),0.146 µM (active),0.116 µM (active),,
COC1=CC(=O)C[C@@H](C)[C@@]12Oc1c(Cl)c(OC)cc(OC)c1C2=O,inactive,inactive,,
CC(=O)O[C@@H]1[C@@H](O)[C@H](O[C@H]2CC[C@]34C[C@]35CC[C@]3(C)[C@@H]([C@@]6(C)CC[C@@H](C(C)(C)O)O6)[C@@H](O)C[C@@]3(C)[C@@H]5C[C@H](O[C@@H]3O[C@H](CO)[C@@H](O)[C@H](O)[C@H]3O)[C@H]4C2(C)C)OC[C@H]1O,inactive,inactive,,
O=c1ccn(C2OC(CO)C(O)C2O)c(=O)[nH]1 (stereo unspecified),inactive,2.06 µM (active),,
C=C1CCC[C@]2(C)C[C@]3(O)OC(=O)C(C)=C3C[C@@H]12,inactive,inactive,,
C/C=C(\C)C(=O)OC[C@H]1O[C@@H](O[C@H]2[C@@H](O[C@H]3O[C@H](COC(=O)/C(C)=C/C)[C@@H](O)[C@H](O)[C@H]3O[C@@H]3O[C@H](CO)[C@@H](O)[C@H](OC(=O)/C(C)=C/C)[C@H]3O)O[C@H](COC(=O)/C(C)=C/C)[C@@H](O)[C@@H]2O)[C@H](O)[C@@H](O)[C@@H]1O,,,81.6% [at 9.25 µM] (inactive),90.8% [at 9.25 µM] (inactive)
